Among all 360,000 compounds or so, about 3,700 (1%) were called active. Only a selection was taken, and actives are over-represented in it overall. A number with no mark means an inactive call. Cut-off read from the data, not from the text of the source: active = activation above about 30%; inactive = the rest.
Target: D(1A) dopamine receptor (Homo sapiens) (UniProt P21728)
Test: Allosteric Agonists of the Human D1 Dopamine Receptor: qHTS; note: 0% is about no effect
Conditions: HEK293 T-REx D1 cells, calcium flux, agonist mode; at 2 µM; hits give high values
How it was run: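 Agonism was scored from calcium flux recorded over 180 s (1 read/s) after pintool compound addition, following a 10-cycle baseline. Cells were inducible force-coupled HEK293 TREx D1, plated overnight at 30 C and loaded with no-wash calcium dye.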

Sequence of D(1A) dopamine receptor (Homo sapiens) (P21728 whole entry, looked up): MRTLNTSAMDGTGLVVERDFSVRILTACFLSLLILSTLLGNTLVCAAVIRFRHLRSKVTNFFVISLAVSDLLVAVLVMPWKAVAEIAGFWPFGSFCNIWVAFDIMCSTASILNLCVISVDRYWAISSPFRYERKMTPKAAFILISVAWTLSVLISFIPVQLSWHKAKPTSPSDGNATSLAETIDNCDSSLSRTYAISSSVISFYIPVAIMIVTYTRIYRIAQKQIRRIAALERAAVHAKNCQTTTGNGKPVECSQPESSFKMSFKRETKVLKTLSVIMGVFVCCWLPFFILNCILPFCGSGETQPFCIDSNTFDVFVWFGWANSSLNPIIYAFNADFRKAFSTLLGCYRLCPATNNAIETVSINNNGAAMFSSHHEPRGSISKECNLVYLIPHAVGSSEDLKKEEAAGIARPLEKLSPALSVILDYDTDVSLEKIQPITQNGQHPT

Row | Structure (SMILES) | activation
1 | Cc1ccc2sc(N(Cc3cccnc3)C(=O)C3COc4ccccc4O3)nc2c1C (stereo unspecified) | 20.1%
2 | CC(=O)c1c(C)[nH]c(C(=O)COC(=O)c2cccc(S(=O)(=O)N(C)c3ccccc3)c2)c1C | 31.9% (active)
3 | CCN(CC)c1ccc(NC(=O)CN2CCN(CC(=O)Nc3ccc(Cl)cc3)CC2)cc1 | 2.48%
4 | CCc1ccc(-c2nn(-c3ccccc3C)cc2C(=O)N2CCN(C3CCS(=O)(=O)C3)CC2)cc1 (stereo unspecified) | 1.59%
5 | Cc1cccc(C(CC(=O)NCC2(c3ccccc3)CCCC2)c2ccccc2)c1O (stereo unspecified) | 2.41%
6 | CCC(=O)Nc1ccc2nc(SCC(=O)N3CCc4ccccc43)sc2c1 | 4.11%
7 | N#C/C(=C/c1ccc(N2CCCCC2)o1)C(=O)NCCc1c[nH]c2ccccc12 | 78.8% (active)
8 | CCc1nc2ccc(C(=O)N3CCN(c4cc(Cl)ccc4C)CC3)cc2nc1CC | 5.95%
9 | COc1ccc(S(=O)(=O)NCCSc2nnnn2-c2ccccc2)cc1 | 2.54%
10 | CCN1C(=O)c2ccccc2Sc2ccc(NC(=O)Cc3ccc(OC)cc3)cc21 | 8.31%
11 | COc1ccc(S(=O)(=O)Nc2cccc3cccnc23)c(N)c1 | 4.45%
12 | CCC(=O)N1CCc2cc(Br)cc(S(=O)(=O)Nc3ccc(C)cc3C)c21 | 0.918%
13 | c1ccc(-n2nnnc2NC2CCCCCC2)cc1 | 112% (active)
14 | CCC1CN(S(=O)(=O)c2cc(-c3cc(C)no3)ccc2C)c2cc(C)ccc2O1 (stereo unspecified) | 8.44%
15 | CC(CCc1ccccc1)NC(=O)COC(=O)c1ccc(F)cc1 (stereo unspecified) | 10.8%
16 | CCC(=O)c1ccc(OCC(=O)N(CC)CC2COc3ccccc3O2)cc1 (stereo unspecified) | 3.24%
17 | O=C(CCCN=C1NS(=O)(=O)c2ccccc21)OCC(=O)c1ccc(F)c(F)c1 | 68.2% (active)
18 | CCOC(=O)N1CCc2c(sc3c2c(=O)n(-c2ccc(CC)cc2)c(=O)n3C)C1 | -0.644%
19 | CCN1CCN(CCNC(=O)c2ccc(/C=C3/Sc4ccccc4N(Cc4cccc(C)c4)C3=O)cc2)CC1 | 48.6% (active)

Row | Structure (SMILES) | activation
20 | O=C(O)CCS(=O)(=O)c1ccc(-c2ccccc2)cc1 | -0.731%
21 | CC1=C(C(=O)OCC(C)C)C(c2ccc(OCc3ccccc3)cc2)N2C(=O)CCSC2=N1 (stereo unspecified) | 13.9%
22 | CCOC(=O)c1ccc(NC(=O)CSc2nc3c([nH]c4ccccc43)c(=O)n2C)cc1 | 0.658%
23 | Cc1ccc(C(=O)Nc2sc(Cc3ccc4c(c3)OCO4)c(C)c2C(N)=O)cc1 | -1%
24 | CCCOc1ccc(-c2cccc(NS(=O)(=O)c3ccccc3)c2)nn1 | -0.134%
25 | Cc1ccc(C(=O)NCCSc2c(C)[nH]c3ccccc23)cc1C | 2.99%
26 | CCc1ccccc1NC(=O)c1ccc(F)c(S(=O)(=O)NC2CCCCCC2)c1 | -1.43%
27 | Cc1ccc(O)c(/C=N/NC(=O)COc2ccc3c(C)cc(=O)oc3c2)c1 | 3.75%
28 | CCOc1cccc(CC(=O)N2CCc3c([nH]c4ccccc34)C2c2ccc(F)cc2)c1OCC (stereo unspecified) | 2.49%
29 | COCCCNC(=O)c1c(NC(=O)c2cc(=O)c3cc(C)c(C)cc3o2)sc2c1CCCC2 | -1.72%
30 | O=C(Cn1c(COc2ccccc2)nc2ccccc21)Nc1cc(Cl)c(Cl)cc1Cl | -0.172%
31 | O=C(c1ccc(Cl)cc1)n1cnc2ccccc21 | 1.83%
32 | COc1ccc(CN2CCN(Cc3ccc(OC)c(OC)c3OC)CC2)cc1 | 1.73%
33 | COc1ccccc1CNC(=O)C(=O)NCC(c1cccs1)S(=O)(=O)c1cccs1 (stereo unspecified) | 7.48%
34 | O=C(NC1CCCC1)c1cc(-c2ccccc2)on1 | 0.117%
35 | COc1cccc(NS(=O)(=O)c2ccc3[nH]cc(C(=O)NCCCOC(C)C)c(=O)c3c2)c1 | 122% (active)
36 | CCc1ccc2nc(N(CCCN(C)C)C(=O)c3ccc4c(c3)OCCO4)sc2c1 | 53.9% (active)
37 | Cc1ccccc1OCC(=O)Nc1c(C(=O)Nc2ccccc2F)oc2ccccc12 | 20.7%
38 | CCOC(=O)C1CCCN(C(=O)Cn2ncc3c(C)n(Cc4ccc(F)cc4)c(C)c3c2=O)C1 (stereo unspecified) | 5.3%

Row | Structure (SMILES) | activation
39 | O=S(=O)(Nc1cccc2cccnc12)c1cccc2cccnc12 | 23.3%
40 | CCOC(=O)C1CCN(C(=O)CSc2c3c(nc4ccc(Cl)cc24)CCCC3)CC1 | 3.05%
41 | CS(=O)(=O)c1ccc(-c2nnc(NC(=O)c3ccc4c(c3)OCCO4)o2)cc1 | 2.14%
42 | COc1cccc(N2CCN(C(=O)CCCCCn3c(=O)[nH]c4ccccc4c3=O)CC2)c1 | 3.15%
43 | O=C(NC1CCN(Cc2ccccc2)CC1)c1cc(Br)c(Br)[nH]1 | 7.63%
44 | Cc1cccc(NC(=O)Cn2nc(-c3ccc(Cl)cc3)c3ccccc3c2=O)c1 | 35.9% (active)
45 | CCOc1ccc(CNCCSc2nnnn2C)cc1 | -0.463%
46 | CCOCCCNC(=O)c1cn(CC)c2ccc(S(=O)(=O)N3CCc4ccccc4C3)cc2c1=O | 0.286%
47 | O=C(Nc1ccc(O)c(-c2nc3ccccc3o2)c1)c1ccc(-c2cccc(Cl)c2)o1 | 0.486%
48 | Cc1sc(C2C(C#N)=C(N)N(c3cccc(Cl)c3)C3=C2C(=O)CCC3)cc1CN1CCOCC1 (stereo unspecified) | -0.583%
49 | Cc1cccc(C(=O)Nc2ccc(-c3nc4ncccc4o3)cc2C)c1 | 0.768%
50 | Cc1cccc(-n2c(C)cc(/C=N\NC(=O)c3cccs3)c2C)c1 | 36.3% (active)
51 | CSc1ccc(CCNC(=O)c2ccc3c(c2)nc2n3CCOC2)cc1 | 0.926%
52 | COc1cc(N2CCCC2)c(OC)cc1/C=C(/C#N)c1cccc(Br)c1 | 34.6% (active)
53 | COc1ccc(NC(=O)c2ccc3oc(=O)c(S(=O)(=O)c4ccc(F)cc4)cc3c2)c(OC)c1 | -0.0208%
54 | CCOc1ccc(-n2c(C)nc3c(cnn3-c3ccc(C)cc3)c2=O)cc1 | 0.209%
55 | CC(NC(=S)Nc1ccc(OC(F)F)cc1)c1ccc(F)cc1 (stereo unspecified) | 41.7% (active)
56 | COc1ccc(C(=O)C2CCCN(C(=O)c3cnsn3)C2)c(C)c1 (stereo unspecified) | 2.63%
